# In the supplement of paper PMC12282887:
# ± gives the standard deviation of the averaged measurements.
# Experiments:
# Assay in all cases: promoter activity interaction Z-score (Lux/OD deviation from empty-vector control); higher = stronger promoter induction by the compound
# [1] = test system: E. coli BW25113 acrABp lux reporter
# Procedure, shortened: (§1)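 E. coli BW25113 (wild type or marA, soxS or rob deletion) carrying low-copy luxCDABE promoter reporters grew in 40 µl LB Lennox in 384-well plates at 37°C. Each compound was tested at four 1:2 dilutions in biological duplicates. OD600 and luminescence were read every 30 min for 12 h. Areas were taken over 0–8 h (wild type) or 1–9 h (mutants), and wells below 10% of median growth area were removed. The score is the Z-transformed residual of growth-normalised luminescence fitted against the empty-vector control.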
# [2] = test system: E. coli BW25113 micFp lux reporter
# Procedure, shortened: as §1
# [3] = test system: E. coli BW25113 ompFp lux reporter
# Procedure, shortened: as §1
# [4] = test system: E. coli BW25113 robp lux reporter
# Procedure, shortened: as §1
# [5] = test system: E. coli BW25113 soxSp lux reporter
# Procedure, shortened: as §1
# [6] = test system: E. coli BW25113 tolCp lux reporter
# Procedure, shortened: as §1
# [7] = 0.47 µg/ml, genetic background: wild type
# [8] = 0.47 µg/ml, genetic background: ΔmarA
# [9] = 0.47 µg/ml, genetic background: Δrob
# [10] = 0.47 µg/ml, genetic background: ΔsoxS
# [11] = 0.93 µg/ml, genetic background: wild type
# [12] = 0.93 µg/ml, genetic background: ΔmarA
# [13] = 0.93 µg/ml, genetic background: Δrob
# [14] = 0.93 µg/ml, genetic background: ΔsoxS
# [15] = 1.9 µg/ml, genetic background: wild type
# [16] = 1.9 µg/ml, genetic background: ΔmarA
# [17] = 1.9 µg/ml, genetic background: Δrob
# [18] = 1.9 µg/ml, genetic background: ΔsoxS
# [19] = 3.7 µg/ml, genetic background: wild type
# [20] = 3.7 µg/ml, genetic background: ΔmarA
# [21] = 3.7 µg/ml, genetic background: Δrob
# [22] = 3.7 µg/ml, genetic background: ΔsoxS
smiles,measurement,setting,value
CC1(C)S[C@@H]2[C@H](NC(=O)Cc3ccccc3)C(=O)N2[C@H]1C(=O)O [Penicillin G],promoter activity interaction Z-score,[1]; [7],-0.119 ± 0.09
same,promoter activity interaction Z-score,[1]; [8],-0.131 ± 0.52
same,promoter activity interaction Z-score,[1]; [9],0.0104 ± 0.26
same,promoter activity interaction Z-score,[1]; [10],0.211 ± 0.039
same,promoter activity interaction Z-score,[1]; [11],-0.14 ± 0.13
same,promoter activity interaction Z-score,[1]; [12],0.592 ± 0.63
same,promoter activity interaction Z-score,[1]; [13],0.28 ± 0.04
same,promoter activity interaction Z-score,[1]; [14],0.575 ± 0.16
same,promoter activity interaction Z-score,[1]; [15],-0.0936 ± 0.033
same,promoter activity interaction Z-score,[1]; [16],0.128 ± 0.61
same,promoter activity interaction Z-score,[1]; [17],-0.00373 ± 0.015
same,promoter activity interaction Z-score,[1]; [18],0.229 ± 0.28
same,promoter activity interaction Z-score,[1]; [19],0.0671 ± 0.041
same,promoter activity interaction Z-score,[1]; [20],0.328 ± 0.92
same,promoter activity interaction Z-score,[1]; [21],0.156 ± 0.023
same,promoter activity interaction Z-score,[1]; [22],0.14 ± 0.13
same,promoter activity interaction Z-score,[2]; [7],-0.185 ± 0.12
same,promoter activity interaction Z-score,[2]; [8],-0.107 ± 0.0057
same,promoter activity interaction Z-score,[2]; [9],-0.126 ± 0.1
same,promoter activity interaction Z-score,[2]; [10],-0.069 ± 0.047
same,promoter activity interaction Z-score,[2]; [11],-0.247 ± 0.14
same,promoter activity interaction Z-score,[2]; [12],-0.0395 ± 0.093
same,promoter activity interaction Z-score,[2]; [13],-0.135 ± 0.1
same,promoter activity interaction Z-score,[2]; [14],0.069 ± 0.064
same,promoter activity interaction Z-score,[2]; [15],-0.228 ± 0.13
same,promoter activity interaction Z-score,[2]; [16],0.0369 ± 0.038
same,promoter activity interaction Z-score,[2]; [17],-0.142 ± 0.026
same,promoter activity interaction Z-score,[2]; [18],0.21 ± 0.0048
same,promoter activity interaction Z-score,[2]; [19],-0.333 ± 0.01
same,promoter activity interaction Z-score,[2]; [20],-0.118 ± 0.043
same,promoter activity interaction Z-score,[2]; [21],-0.11 ± 0.08
same,promoter activity interaction Z-score,[2]; [22],-0.156 ± 0.19
same,promoter activity interaction Z-score,[3]; [7],0.195 ± 0.027
same,promoter activity interaction Z-score,[3]; [8],-0.0479 ± 0.074
same,promoter activity interaction Z-score,[3]; [9],-0.032 ± 0.25
same,promoter activity interaction Z-score,[3]; [10],0.447 ± 0.11
same,promoter activity interaction Z-score,[3]; [11],0.206 ± 0.52
same,promoter activity interaction Z-score,[3]; [12],0.589 ± 0.67
same,promoter activity interaction Z-score,[3]; [13],0.432 ± 0.096
same,promoter activity interaction Z-score,[3]; [14],0.381 ± 0.3
same,promoter activity interaction Z-score,[3]; [15],-0.392 ± 0.093
same,promoter activity interaction Z-score,[3]; [16],0.0358 ± 0.0037
same,promoter activity interaction Z-score,[3]; [17],0.00513 ± 0.15
same,promoter activity interaction Z-score,[3]; [18],0.64 ± 0.076
same,promoter activity interaction Z-score,[3]; [19],0.719 ± 0.27
same,promoter activity interaction Z-score,[3]; [20],1.16 ± 0.19
same,promoter activity interaction Z-score,[3]; [21],1.35 ± 0.66
same,promoter activity interaction Z-score,[3]; [22],1.7 ± 0.7
same,promoter activity interaction Z-score,[4]; [7],0.349 ± 0.073
same,promoter activity interaction Z-score,[4]; [8],-0.4 ± 0.07
same,promoter activity interaction Z-score,[4]; [9],0.363 ± 0.43
same,promoter activity interaction Z-score,[4]; [10],0.277 ± 0.35
same,promoter activity interaction Z-score,[4]; [11],0.428 ± 0.22
same,promoter activity interaction Z-score,[4]; [12],0.187 ± 0.37
same,promoter activity interaction Z-score,[4]; [13],0.468 ± 0.14
same,promoter activity interaction Z-score,[4]; [14],1.15 ± 0.22
same,promoter activity interaction Z-score,[4]; [15],0.165 ± 0.58
same,promoter activity interaction Z-score,[4]; [16],0.313 ± 0.31
same,promoter activity interaction Z-score,[4]; [17],0.501 ± 0.075
same,promoter activity interaction Z-score,[4]; [18],1.21 ± 0.031
same,promoter activity interaction Z-score,[4]; [19],-0.01 ± 0.15
same,promoter activity interaction Z-score,[4]; [20],-0.105 ± 0.66
same,promoter activity interaction Z-score,[4]; [21],0.319 ± 0.12
same,promoter activity interaction Z-score,[4]; [22],0.575 ± 0.42
same,promoter activity interaction Z-score,[5]; [7],-0.0325 ± 0.0094
same,promoter activity interaction Z-score,[5]; [8],-0.123 ± 0.17
same,promoter activity interaction Z-score,[5]; [9],-0.201 ± 0.0035
same,promoter activity interaction Z-score,[5]; [10],0.0709 ± 0.024
same,promoter activity interaction Z-score,[5]; [11],-0.167 ± 0.16
same,promoter activity interaction Z-score,[5]; [12],0.103 ± 0.074
same,promoter activity interaction Z-score,[5]; [13],-0.163 ± 0.14
same,promoter activity interaction Z-score,[5]; [14],0.0504 ± 0.19
same,promoter activity interaction Z-score,[5]; [15],-0.132 ± 0.13
same,promoter activity interaction Z-score,[5]; [16],-0.0824 ± 0.12
same,promoter activity interaction Z-score,[5]; [17],-0.0996 ± 0.047
same,promoter activity interaction Z-score,[5]; [18],0.084 ± 0.14
same,promoter activity interaction Z-score,[5]; [19],-0.201 ± 0.12
same,promoter activity interaction Z-score,[5]; [20],0.0156 ± 0.13
same,promoter activity interaction Z-score,[5]; [21],-0.136 ± 0.17
same,promoter activity interaction Z-score,[5]; [22],-0.126 ± 0.39
same,promoter activity interaction Z-score,[6]; [7],-0.848 ± 1
same,promoter activity interaction Z-score,[6]; [8],-0.0171 ± 0.012
same,promoter activity interaction Z-score,[6]; [9],0.219 ± 0.5
same,promoter activity interaction Z-score,[6]; [10],0.375 ± 0.55
same,promoter activity interaction Z-score,[6]; [11],-0.35 ± 0.54
same,promoter activity interaction Z-score,[6]; [12],-0.485 ± 0.89
same,promoter activity interaction Z-score,[6]; [13],-0.163 ± 0.37
same,promoter activity interaction Z-score,[6]; [14],0.352 ± 0.23
same,promoter activity interaction Z-score,[6]; [15],-0.309 ± 1
same,promoter activity interaction Z-score,[6]; [16],-0.171 ± 0.9
same,promoter activity interaction Z-score,[6]; [17],-0.0507 ± 1.1
same,promoter activity interaction Z-score,[6]; [18],0.284 ± 0.24
same,promoter activity interaction Z-score,[6]; [19],-0.124 ± 0.38
same,promoter activity interaction Z-score,[6]; [20],-0.297 ± 0.25
same,promoter activity interaction Z-score,[6]; [21],-0.675 ± 1.1
same,promoter activity interaction Z-score,[6]; [22],0.109 ± 0.61
